HTT ATP protect – qHTS Multiplex Assay to Identify Dual Action Probes in a Cell Model of Huntington: Cytoprotection (ATP) | 230,000 tested, 0.14% active | Potency, µM (highest dose often 56.4 µM), hits mostly activators | PC12 HTT-Q103 induced, cytoprotection, ATP luminescence, 40 h; also: nearly all actives have a fitted effect of over 45% in size
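PC12 cells stably carrying ecdysone-inducible Htt exon 1 (Q103)–GFP were induced with 100 nM tebufenozide (final) alongside library compounds in a dose series. Cytoprotection was scored as retained ATP by ATPlite luminescence.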
HTT aggregate – qHTS Multiplex Assay to Identify Dual Action Probes in a Cell Model of Huntington: Aggregate Formation (GFP) | Potency, µM (titrated, usually from 46.1 µM), usual class: inhibitors | AID 1688, 2009 | PC12 HttQ103-GFP aggregates, Acumen cytometry, 40 h | 220,000 tested, 1.1% active; also: nearly all actives have a fitted effect of over 60% in size
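Aggregate formation scored by laser-scanning cytometer (488 excitation, 500–530 emission) in lysed PC12 cells expressing Q103-GFP after 100 nM tebufenozide induction; library tested in dose series, with ATPLite reagent added in the multiplex.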
NPSR antagonist – qHTS Assay for Antagonists of the Neuropeptide S Receptor: cAMP Signal Transduction; CHO-NPSR cells, cAMP TR-FRET, antagonist mode; Q6W5P4; Potency, µM (doses to about 38.3 µM), usual class: inhibitors; 220,000 tested, 1% active; AID 1461, 2008; also: nearly all actives have a fitted effect of over 50% in size
Target sequence (Q6W5P4 whole entry, looked up): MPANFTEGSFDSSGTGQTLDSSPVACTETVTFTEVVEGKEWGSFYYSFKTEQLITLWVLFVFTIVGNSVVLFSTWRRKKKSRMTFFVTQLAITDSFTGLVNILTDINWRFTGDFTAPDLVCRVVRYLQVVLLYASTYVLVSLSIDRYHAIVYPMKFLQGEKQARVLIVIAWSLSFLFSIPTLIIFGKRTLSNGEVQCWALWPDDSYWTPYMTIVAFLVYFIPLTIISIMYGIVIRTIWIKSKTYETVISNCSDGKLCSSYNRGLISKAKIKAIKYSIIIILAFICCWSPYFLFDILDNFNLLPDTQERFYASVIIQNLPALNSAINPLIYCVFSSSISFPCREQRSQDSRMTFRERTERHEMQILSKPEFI
ERK EGF inh – qHTS Assay for Inhibitors of the ERK Signaling Pathway using a Homogeneous Screening Assay; Stimulation with EGF. Potency, µM (highest dose often 11.5 µM), usual class: inhibitors. HEK293-V1b, EGF-stimulated phospho-ERK AlphaScreen. 130,000 tested, 0.41% active; also: nearly all actives have a fitted effect of over 55% in size
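HEK293 cells stably expressing V1b receptor, serum-reduced (1% FBS) overnight, pretreated 30 min with compound, then stimulated 5 min with 25 nM EGF; phospho-ERK detected by AlphaScreen SureFire. AC50 from Hill fits, normalized to DMSO and EGF.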
IMPase Li inh – qHTS Assay for Identifying the Cell-Membrane Permeable IMPase Inhibitors: Potentiation with Lithium. CHO-M1 cells, IP1 TR-FRET (IP-One), carbachol + lithium. Potency, µM (series often up to 59.4 µM), most hits filed as inhibitors. 210,000 tested, 0.35% active. AID 1457, 2008;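 also: IP1 builds up when IMPase is blocked and the TR-FRET signal falls; nearly all actives have a fitted effect of over 50% in size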
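Readout is a homogeneous TR-FRET IP1 immunoassay (Ex 320, Em 665 and 620), where raised cytosolic IP1 lowers signal. Cells were CHO-M1 treated 30 min at 37C with test compounds plus a little lithium; AC50 values came from Hill-equation fitting.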
A number is an active result; . = inactive; ? = inconclusive; / = not tested or not shown; ! = not active in a repeat; [ ] = remark or other dose. Most compounds without a hit are left out; they make up all but 1.9% or so of the library. Calls follow the shape of the dose curve; as a rule, active = well fitted curve in the direction sought with a large enough effect; inconclusive = small, poorly fitted or top-dose-only effect, or another doubt; inactive = no such curve, though single readings can be large; an effect the other way counts as inactive or inconclusive.

SMILES	HTT ATP protect	HTT aggregate	NPSR antagonist	ERK EGF inh	IMPase Li inh
CCOc1cc(CNc2ccc(N3CCCCC3)cc2)cc(Br)c1OCC(=O)NC(C)(C)C	.[0.074 µM]	.	.	.	.
Cc1cccc(NC(=S)NCCc2c[nH]c3ccccc23)c1	.[10 µM]	11µM	.	.	.
O=C(NNC(=O)c1cccs1)Nc1cccc(Cl)c1	.	.	.	/	.
CC(C)C(N)C(=O)O (centres undefined)	.	/	/	/	.
Cc1cccc(NC(=O)COC(=O)c2cc(C)oc2C)c1	.	13µM	.	.	.
COC(=O)C1=C(C)NC(C)=C(C(=O)OC)C1c1ccc(NC(C)=O)cc1	.[0.074 µM]	3.2µM	.	/	.
CO[C@@H](CCO)C[C@H]1O[C@H](C(=O)OC(C)C)CC[C@@H]1C	.	/	/	.	.
OC(COC(c1ccc(Cl)cc1)c1ccc(Cl)cc1)CN1CCN(c2ccccn2)CC1 (centres undefined)	.[10 µM]	32µM	.	.	.
CCN(CC)CCCCn1c(-c2ccccc2)nc2c(NCc3ccccc3)nc(C)nc21	.	/	/	.	.
COc1ccc(-c2nc3c(c4c2CC(C)OC4)CN(CCC(C)C)CC3)cc1 (centres undefined)	.[10 µM]	/	/	/	/
O=C(O)[C@H](C1NCCS1)N1C(=O)c2ccccc2C1=O (some centres undefined)	/	/	/	/	.
COC(CNC(=O)c1ccc(N2CCc3ccccc32)c([N+](=O)[O-])c1)OC	.[10 µM]	11µM	.	?	.
Cc1cc(C(=O)N/N=C/c2cc(Br)ccc2OC(=O)c2ccccc2)n[nH]1	.[10 µM]	2µM	.	/	.
O=C(Nc1ccc(CN2CCOCC2)cc1)c1ccc(-c2ccc(Cl)cc2Cl)o1	.	?	.	25µM	.
CCCCCCCCNC(C)C(O)c1ccc(SC(C)C)cc1 (centres undefined)	.	?	?	35µM!	.
Cc1ccc(Oc2ccc(NC(=O)c3ccco3)cc2)cc1	.	22µM	.[7.67 µM]	/	.
OC(COCc1ccc(Cl)cc1)CN1CCc2ccccc2C1 (centres undefined)	.[10 µM]	.	.	.	.
CN(C)Cc1ccccc1-c1nc(NCc2ccccc2)c2ccccc2n1	.	/	/	.	.
Cc1cc(NC(=O)c2cc(-c3cccs3)on2)no1	.	7.1µM	.	/	/
COC(=O)C1=C(N)Oc2cc(C)n(C)c(=O)c2C1c1ccc(Cl)cc1 (centres undefined)	.[0.074 µM]	11µM	.	/	.
COC(=O)C1=C(C)NC(C)=C(C(=O)OCCN2CCN(C(c3ccccc3)c3ccccc3)CC2)C1c1cccc([N+](=O)[O-])c1 (centres undefined)	.	.	/	/	/
C=CC(=O)OCCOCCOC(=O)C=C	.	/	/	/	.
COc1ccc(C(=O)Nc2ccc(S(=O)(=O)N3CCCCC3)cc2)cc1OC	.	.	.	/	.
CC1=C(/C=C/C(C)=C/C=C/C(C)=C/C(=O)O)C(C)(C)CCC1O (centres undefined)	.	/	/	/	.
COc1cc2c(cc1NC(=O)c1cccc([N+](=O)[O-])c1)oc1ccccc12	.[10 µM]	.	10µM	/	.
SMILES	HTT ATP protect	HTT aggregate	NPSR antagonist	ERK EGF inh	IMPase Li inh
CCOC(=O)[C@H](CCc1ccccc1)N[C@@H](C)C(=O)N1[C@H](C(=O)O)C[C@H]2CCC[C@@H]21	3.16µM	.	/	.	.
Cn1cc([N+](=O)[O-])c(C(=O)Nc2ccn(Cc3c(F)c(F)cc(F)c3F)n2)n1	10µM	/	.	/	.
O=S(=O)(O)CC(S)CS (centres undefined)	.	.	/	/	/
CCCCn1c(NS(=O)(=O)c2ccccc2)c(S(=O)(=O)c2ccc(C)cc2)c2nc3ccccc3nc21	.[10 µM]	?	.	.	.
C/C(=C\COc1cc(=O)[nH]c2ccccc12)CC[C@@H](O)C(C)(C)O	.	/	/	/	/
O=C(Nc1ccc(S(=O)(=O)N2CCCCC2)cc1)c1ccncc1	.[10 µM]	.	.	/	/
